Test results taken from the supplement of paper PMC12636033.
± gives the standard deviation of the averaged measurements. The full ranking holds about 33,000 sequences; the median of “E-score (rank enrichment, -0.5 to 0.5)” is about -0.0043, and the highest 2% start at about 0.24. The sample holds the highest values, similar sequences and a random draw of the others, so the mix is not that of the screen.

The sequences below were run on 2Sp-muMax20 (muMax20 with two 2,6-bis(methyl)pyridine Cys staples) (assay: PBM 8-mer E-score (E-score (rank enrichment, -0.5 to 0.5)); higher = stronger preferential binding).
Experimental: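 Protein binding microarray (universal PBM chip covering all 10-mers in fixed probe flanks) with chemically synthesized human Max(13-93) bHLH-LZ analogs (not full-length Max) bearing noncanonical residues (hArg, Tha, Aib, Nle at 65) and aromatic Cys staples. Read-out per 8-mer (and its reverse complement): E-score (rank-based enrichment, -0.5 to 0.5) and Z-score of median probe intensity.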

Sequence | PBM 8-mer E-score
GAAACGGC | -0.0635 ± 0.06
GTATGAGA | 0.124 ± 0.0095
AATCAACA | 0.262 ± 0.024
ATAACTTG | 0.241 ± 0.012
ATGCTTTG | 0.239 ± 0.036
CTTTCGTC | -0.0338 ± 0.038
AGCTGACT | -0.0778 ± 0.023
TATTATAA | 0.244 ± 0.079
TATCGACA | -0.0261 ± 0.032
GCCACCCA | -0.126 ± 0.068
ACGCTTCA | 0.0519 ± 0.091
ATGCGTAG | 0.259 ± 0.071
AGCCTTGG | 0.0479 ± 0.022
ATATAACG | 0.302 ± 0.039
CGAATGCG | 0.0188 ± 0.013
CATGTGGA | 0.16 ± 0.0062
ATATCAGC | 0.0631 ± 0.073
AAGGGTTG | 0.0285 ± 0.053
TCCACCCA | 0.00246 ± 0.039
AGAGGCAG | -0.125 ± 0.069
GTGTACTA | 0.0822 ± 0.031
CCCCTCCC | 0.311 ± 0.014
ATAACGTG | 0.293 ± 0.018
CTACTTTA | 0.0402 ± 0.06
GCAAATAC | 0.0657 ± 0.013

Sequence | PBM 8-mer E-score
CTTGCTAA | -0.0836 ± 0.038
ACCCCAAC | 0.2 ± 0.075
CCCAAAGC | -0.158 ± 0.047
AATGTATA | 0.269 ± 0.048
CGTGCACA | 0.102 ± 0.071
ACGCATGC | 0.277 ± 0.06
AAATCCAA | 0.0276 ± 0.05
CACACGCA | 0.0795 ± 0.072
ACTATAAG | 0.147 ± 0.011
GCCCACCA | 0.078 ± 0.038
GCCCCAAC | 0.267 ± 0.013
GGCTTGTA | 0.22 ± 0.043
CAATAGAA | 0.0449 ± 0.032
CACGCCCG | 0.0249 ± 0.038
AAAGGGCT | -0.0325 ± 0.13
TTTATAAA | 0.246 ± 0.074
CACGCGCG | 0.261 ± 0.051
CTGGTGTA | -0.00226 ± 0.005
AATGCATG | 0.233 ± 0.038
GCTAAACA | -0.106 ± 0.062
GAGGGTCC | -0.156 ± 0.027
GAACGTAC | -0.045 ± 0.0085
AATCACAC | 0.236 ± 0.041
GAACGTGA | -0.0484 ± 0.032
ACGTGTAA | 0.173 ± 0.072

Sequence | PBM 8-mer E-score
ATCTGACA | -0.0699 ± 0.061
TATCCATA | 0.15 ± 0.012
AGGAGGGC | -0.104 ± 0.14
CCACCCCA | 0.254 ± 0.043
CATGCACC | 0.161 ± 0.0063
ATCAATGG | 0.0872 ± 0.022
ACCCCGCT | -0.0295 ± 0.018
AATGTACG | 0.0758 ± 0.021
ATCACATA | 0.187 ± 0.0085
CAGTGGAG | 0.0231 ± 0.066
CATAAAAA | 0.17 ± 0.062
ATAACAAG | 0.221 ± 0.044
CGAGGAAG | -0.0173 ± 0.064
TAGACCCA | 0.282 ± 0.061
TCGTCTCA | -0.0634 ± 0.048
TATCCGCA | 0.0196 ± 0.089
ATCATTAA | 0.0844 ± 0.0038
GCATAATA | 0.2429 ± 0.0015
ATTATACA | 0.0914 ± 0.033
ATCCAGTA | 0.134 ± 0.028
ATCTGTTC | 0.11 ± 0.068
GCACCCCA | 0.128 ± 0.071
CTGTATCA | -0.0346 ± 0.018
AGCACGTG | 0.4333 ± 0.0023
TAAGACGA | 0.118 ± 0.035

Sequence | PBM 8-mer E-score
ATGGTCAG | 0.122 ± 0.043
CCAAGGGG | -0.104 ± 0.046
CGACAATA | 0.0335 ± 0.093
GACGGGCA | -0.0942 ± 0.011
ATACGTAA | 0.119 ± 0.077
ACCAATAC | 0.139 ± 0.021
CGTCGGCA | -0.197 ± 0.056
GATATTAC | 0.178 ± 0.026
CATGATTA | 0.24 ± 0.025
CTATAATA | 0.0904 ± 0.023
AACACACA | 0.118 ± 0.081
AAATGTGG | 0.138 ± 0.015
CAGTCATG | 0.0672 ± 0.14
AATTAATA | 0.285 ± 0.03
CCGAGCTC | -0.137 ± 0.0056
ATATCAAT | 0.172 ± 0.089
TATTTAAA | 0.155 ± 0.05
ATGTGATA | 0.288 ± 0.051
ATGCATTC | 0.285 ± 0.048
GAAACATA | 0.254 ± 0.015
ACGTGCAA | 0.212 ± 0.029
TCCCATAA | 0.0959 ± 0.053
AATAAAGG | 0.0234 ± 0.076
CACGCGGG | 0.187 ± 0.091
GTCTTTGA | -0.121 ± 0.016

Sequence | PBM 8-mer E-score
ATAAATTA | 0.303 ± 0.049
ATACGTGA | -0.0748 ± 0.062
AACGCGAC | 0.0983 ± 0.018
GAAGCGCC | -0.146 ± 0.03
CCTATCCA | -0.0745 ± 0.015
GTTTACGA | 0.242 ± 0.027
AAAATGCC | -0.0688 ± 0.037
AGATAGCA | 0.137 ± 0.011
ACGCCCCC | -0.168 ± 0.036
GTATAGAC | 0.121 ± 0.0088
ACCTCGTC | -0.0184 ± 0.011
GCATGTAC | 0.2075 ± 0.0014
CCATTGTA | 0.214 ± 0.022
CGCCCACA | 0.216 ± 0.018
ATCGAAGC | -0.0587 ± 0.14
CAAAGAGG | 0.00199 ± 0.021
GAATAATA | 0.0134 ± 0.025
ATATATCC | 0.285 ± 0.096
AAAAGCTG | 0.272 ± 0.0057
AGGTCTAG | 0.0236 ± 0.096
ACTTTCCG | 0.00749 ± 0.064
AAAAGGCG | 0.0426 ± 0.024
GGACGTGA | -0.181 ± 0.05
CATGGGCG | -0.0275 ± 0.017
ATTAACGA | 0.0547 ± 0.19

Sequence | PBM 8-mer E-score
CACGGATC | -0.305 ± 0.0061
CCAAGCAC | 0.235 ± 0.038
ACAAGATG | 0.115 ± 0.02
AGAGCACG | 0.134 ± 0.077
ACCCCCAC | -0.19 ± 0.027
CCCGACTC | -0.0283 ± 0.023
TGTACACA | 0.283 ± 0.012
CCCCGATC | -0.166 ± 0.013
ATTAAATA | 0.0773 ± 0.0041
GATGCACA | 0.0774 ± 0.012
CGTATACA | 0.0425 ± 0.12
AATTACCC | 0.237 ± 0.0059
CACCGATA | -0.0537 ± 0.018
ACCATGCA | 0.187 ± 0.0036
ATGTTTTA | 0.0882 ± 0.015
ATATTTAA | 0.334 ± 0.019
TATCCCGA | -0.0363 ± 0.017
CAAGCTTA | -0.00639 ± 0.037
AAACGAGG | 0.0592 ± 0.027
GAATCATC | -0.0799 ± 0.064
CACGTGCC | 0.405 ± 0.0045
CGCCTTCA | -0.00719 ± 0.17
CATCTAGC | 0.114 ± 0.045
CCCGCACA | -0.141 ± 0.011
AACGGCCT | 0.275 ± 0.0083

Sequence | PBM 8-mer E-score
ACACCGAG | -0.219 ± 0.031
GATGGCTA | 0.03 ± 0.092
TATAAAAA | 0.307 ± 0.015
CTCACCAC | 0.0921 ± 0.082
AGATATAC | 0.146 ± 0.046
CGAGGCTC | -0.224 ± 0.035
AGTGGAAA | 0.185 ± 0.0052
ATTTTATG | 0.0502 ± 0.14
CATTCTAA | 0.00098 ± 0.075
AGTATAAA | 0.186 ± 0.048
AGGGCGGA | -0.101 ± 0.0044
CCACTTTC | 0.123 ± 0.028
ATCACCAT | 0.103 ± 0.052
ATTGAAGA | 0.237 ± 0.023
AATACGCT | 0.217 ± 0.0037
AATAACAT | 0.221 ± 0.13
AATTGATA | 0.252 ± 0.025
ATGTGAAC | 0.119 ± 0.0064
AAGACTAA | 0.0726 ± 0.081
AATAAAAA | 0.258 ± 0.0034
ATGGATGA | 0.053 ± 0.022
CGAATTTA | 0.131 ± 0.035
